Data as given in the supplement of paper PMC11732987, “Enantioselective OTUD7B fragment discovery through chemoproteomics screening and high-throughput optimisation” (Communications Chemistry, 2025).

Columns and labels:
Assay in all cases: log2 ratio of Biotin-Ahx-Ub-VS probe labelling (fragment/DMSO); higher = less target engagement (more negative = stronger competition), active = hit call of the paper (q ≤ 0.05, log2 ratio ≤ -1)
Conditions in all cases: compound concentration: 200 uM; treatment time: 3 h
USP42 = biological target: T1, USP42 (UniProt Q9H9J4)
T1 sequence (whole entry): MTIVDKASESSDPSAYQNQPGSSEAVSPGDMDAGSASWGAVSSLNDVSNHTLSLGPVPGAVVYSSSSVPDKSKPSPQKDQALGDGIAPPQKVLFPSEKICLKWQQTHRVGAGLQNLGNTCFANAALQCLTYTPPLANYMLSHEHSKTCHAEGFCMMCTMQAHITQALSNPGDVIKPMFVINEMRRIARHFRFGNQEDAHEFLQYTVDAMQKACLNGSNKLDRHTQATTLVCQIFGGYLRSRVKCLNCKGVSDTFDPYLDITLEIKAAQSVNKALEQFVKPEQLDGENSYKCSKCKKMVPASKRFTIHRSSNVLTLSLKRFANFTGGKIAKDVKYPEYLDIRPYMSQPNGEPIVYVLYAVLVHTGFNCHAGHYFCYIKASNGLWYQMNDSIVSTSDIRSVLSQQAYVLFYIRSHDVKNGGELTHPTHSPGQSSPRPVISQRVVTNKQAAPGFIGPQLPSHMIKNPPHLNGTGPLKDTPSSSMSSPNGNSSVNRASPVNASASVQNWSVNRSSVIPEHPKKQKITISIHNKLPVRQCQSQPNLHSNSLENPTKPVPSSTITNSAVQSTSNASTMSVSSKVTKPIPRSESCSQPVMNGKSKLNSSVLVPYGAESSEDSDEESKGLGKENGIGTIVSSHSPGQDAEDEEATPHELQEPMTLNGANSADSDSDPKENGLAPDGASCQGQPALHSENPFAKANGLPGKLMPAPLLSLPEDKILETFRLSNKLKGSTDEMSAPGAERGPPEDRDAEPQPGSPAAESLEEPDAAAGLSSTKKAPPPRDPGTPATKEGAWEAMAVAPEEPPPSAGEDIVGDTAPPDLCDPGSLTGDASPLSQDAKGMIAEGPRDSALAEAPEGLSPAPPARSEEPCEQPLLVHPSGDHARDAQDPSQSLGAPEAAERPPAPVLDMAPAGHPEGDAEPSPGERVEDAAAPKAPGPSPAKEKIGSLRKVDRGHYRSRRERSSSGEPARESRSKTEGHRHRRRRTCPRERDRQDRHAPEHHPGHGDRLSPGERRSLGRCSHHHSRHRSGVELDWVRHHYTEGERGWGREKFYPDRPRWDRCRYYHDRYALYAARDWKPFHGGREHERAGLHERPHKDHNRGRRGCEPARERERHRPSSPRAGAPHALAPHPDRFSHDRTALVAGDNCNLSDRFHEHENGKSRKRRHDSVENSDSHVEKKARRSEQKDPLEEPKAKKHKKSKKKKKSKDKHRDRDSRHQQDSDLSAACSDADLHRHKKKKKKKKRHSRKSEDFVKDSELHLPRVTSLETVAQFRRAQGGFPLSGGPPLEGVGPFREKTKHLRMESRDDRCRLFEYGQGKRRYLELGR
Summary of the method: (§1)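 Labelled DUBs were enriched with NeutrAvidin, digested with LysC and trypsin, and run by diaPASEF LC-MS/MS. The labelling used Biotin-Ahx-Ub-VS at 0.5 µM final for 1 h on HEK293T lysate (495 µg per sample) previously treated in triplicate with fragment at 200 µM or vehicle for 3 h. Values are average log2 fragment/vehicle ratios by unpaired t-test on global-median-normalised Spectronaut quantities of proteins with ≥2 unique peptides.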

USP46 = USP46 (UniProt P62068)
USP46, sequence (P62068 whole entry): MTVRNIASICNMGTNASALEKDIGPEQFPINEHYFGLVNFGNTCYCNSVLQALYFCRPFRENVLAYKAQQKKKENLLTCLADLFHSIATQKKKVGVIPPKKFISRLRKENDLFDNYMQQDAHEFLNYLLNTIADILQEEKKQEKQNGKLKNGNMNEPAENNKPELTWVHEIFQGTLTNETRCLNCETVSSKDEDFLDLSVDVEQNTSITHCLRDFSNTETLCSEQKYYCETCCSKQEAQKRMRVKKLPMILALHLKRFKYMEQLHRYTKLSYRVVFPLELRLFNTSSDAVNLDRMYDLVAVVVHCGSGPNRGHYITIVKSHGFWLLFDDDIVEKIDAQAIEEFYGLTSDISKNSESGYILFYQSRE
Summary of the method: as §1

USP47 = biological target: T2, USP47 (UniProt Q96K76)
T2 sequence (whole entry): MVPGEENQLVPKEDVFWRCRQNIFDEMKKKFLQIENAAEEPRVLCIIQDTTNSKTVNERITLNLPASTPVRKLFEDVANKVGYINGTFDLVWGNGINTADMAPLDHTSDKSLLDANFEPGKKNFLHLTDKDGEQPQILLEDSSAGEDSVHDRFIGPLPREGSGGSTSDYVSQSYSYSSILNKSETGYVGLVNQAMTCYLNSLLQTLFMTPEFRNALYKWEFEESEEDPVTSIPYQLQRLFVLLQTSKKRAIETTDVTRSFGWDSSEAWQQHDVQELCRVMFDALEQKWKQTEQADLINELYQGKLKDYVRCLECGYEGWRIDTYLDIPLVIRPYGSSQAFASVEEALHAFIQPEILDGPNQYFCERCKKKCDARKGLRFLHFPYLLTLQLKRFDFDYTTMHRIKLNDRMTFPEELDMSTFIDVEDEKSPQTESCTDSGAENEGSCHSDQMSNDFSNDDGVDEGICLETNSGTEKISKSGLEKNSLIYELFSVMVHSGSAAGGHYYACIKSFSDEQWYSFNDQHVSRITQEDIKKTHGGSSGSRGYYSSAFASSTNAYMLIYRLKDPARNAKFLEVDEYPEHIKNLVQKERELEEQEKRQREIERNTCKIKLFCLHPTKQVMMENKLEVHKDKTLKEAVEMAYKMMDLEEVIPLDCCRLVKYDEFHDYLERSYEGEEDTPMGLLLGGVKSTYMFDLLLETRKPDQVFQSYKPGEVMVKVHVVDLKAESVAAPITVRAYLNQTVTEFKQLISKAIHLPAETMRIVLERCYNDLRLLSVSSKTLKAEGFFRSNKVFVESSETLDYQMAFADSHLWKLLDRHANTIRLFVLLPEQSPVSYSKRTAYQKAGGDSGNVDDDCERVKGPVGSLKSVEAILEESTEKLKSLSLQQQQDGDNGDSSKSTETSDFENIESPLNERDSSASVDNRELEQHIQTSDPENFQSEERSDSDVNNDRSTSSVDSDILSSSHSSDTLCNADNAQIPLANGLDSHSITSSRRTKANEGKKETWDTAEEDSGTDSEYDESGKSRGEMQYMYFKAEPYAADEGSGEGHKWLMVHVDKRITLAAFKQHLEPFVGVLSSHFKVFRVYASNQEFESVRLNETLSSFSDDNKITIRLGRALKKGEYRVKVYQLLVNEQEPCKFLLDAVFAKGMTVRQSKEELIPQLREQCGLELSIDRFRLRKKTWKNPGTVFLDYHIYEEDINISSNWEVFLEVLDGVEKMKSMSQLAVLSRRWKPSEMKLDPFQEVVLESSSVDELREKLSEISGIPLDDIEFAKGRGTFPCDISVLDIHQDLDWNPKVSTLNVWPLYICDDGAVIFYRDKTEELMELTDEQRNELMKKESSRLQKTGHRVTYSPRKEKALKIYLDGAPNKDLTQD
Summary of the method: as §1

USP48 = biological target: T3, USP48 (UniProt Q86UV5)
T3 sequence (whole entry): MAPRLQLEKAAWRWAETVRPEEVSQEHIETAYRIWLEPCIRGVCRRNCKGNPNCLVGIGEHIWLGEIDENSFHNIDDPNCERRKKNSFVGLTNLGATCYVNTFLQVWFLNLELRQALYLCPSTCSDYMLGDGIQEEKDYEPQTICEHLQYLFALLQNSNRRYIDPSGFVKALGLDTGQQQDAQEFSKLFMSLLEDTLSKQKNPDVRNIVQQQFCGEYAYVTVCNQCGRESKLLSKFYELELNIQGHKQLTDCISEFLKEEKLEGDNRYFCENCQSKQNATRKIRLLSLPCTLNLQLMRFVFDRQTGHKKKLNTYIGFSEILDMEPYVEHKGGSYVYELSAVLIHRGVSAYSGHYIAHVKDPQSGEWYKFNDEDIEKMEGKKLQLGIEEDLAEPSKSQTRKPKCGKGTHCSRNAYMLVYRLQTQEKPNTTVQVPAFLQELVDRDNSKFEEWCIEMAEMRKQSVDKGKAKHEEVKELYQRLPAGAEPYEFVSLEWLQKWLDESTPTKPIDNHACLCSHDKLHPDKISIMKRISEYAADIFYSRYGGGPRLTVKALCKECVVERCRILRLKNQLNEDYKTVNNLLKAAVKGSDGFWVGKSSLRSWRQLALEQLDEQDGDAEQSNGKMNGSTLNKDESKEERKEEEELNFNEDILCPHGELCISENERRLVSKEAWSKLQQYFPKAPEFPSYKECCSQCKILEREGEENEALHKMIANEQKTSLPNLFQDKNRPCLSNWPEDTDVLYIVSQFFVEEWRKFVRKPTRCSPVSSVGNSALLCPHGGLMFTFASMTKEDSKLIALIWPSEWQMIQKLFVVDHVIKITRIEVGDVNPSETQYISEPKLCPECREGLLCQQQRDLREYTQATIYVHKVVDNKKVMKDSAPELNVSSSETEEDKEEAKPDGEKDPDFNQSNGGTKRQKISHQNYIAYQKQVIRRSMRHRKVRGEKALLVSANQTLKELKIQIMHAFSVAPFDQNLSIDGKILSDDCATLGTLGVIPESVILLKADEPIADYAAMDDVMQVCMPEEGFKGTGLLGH
Summary of the method: as §1

USP5 = biological target: T4, USP5 (UniProt P45974)
T4 sequence (whole entry): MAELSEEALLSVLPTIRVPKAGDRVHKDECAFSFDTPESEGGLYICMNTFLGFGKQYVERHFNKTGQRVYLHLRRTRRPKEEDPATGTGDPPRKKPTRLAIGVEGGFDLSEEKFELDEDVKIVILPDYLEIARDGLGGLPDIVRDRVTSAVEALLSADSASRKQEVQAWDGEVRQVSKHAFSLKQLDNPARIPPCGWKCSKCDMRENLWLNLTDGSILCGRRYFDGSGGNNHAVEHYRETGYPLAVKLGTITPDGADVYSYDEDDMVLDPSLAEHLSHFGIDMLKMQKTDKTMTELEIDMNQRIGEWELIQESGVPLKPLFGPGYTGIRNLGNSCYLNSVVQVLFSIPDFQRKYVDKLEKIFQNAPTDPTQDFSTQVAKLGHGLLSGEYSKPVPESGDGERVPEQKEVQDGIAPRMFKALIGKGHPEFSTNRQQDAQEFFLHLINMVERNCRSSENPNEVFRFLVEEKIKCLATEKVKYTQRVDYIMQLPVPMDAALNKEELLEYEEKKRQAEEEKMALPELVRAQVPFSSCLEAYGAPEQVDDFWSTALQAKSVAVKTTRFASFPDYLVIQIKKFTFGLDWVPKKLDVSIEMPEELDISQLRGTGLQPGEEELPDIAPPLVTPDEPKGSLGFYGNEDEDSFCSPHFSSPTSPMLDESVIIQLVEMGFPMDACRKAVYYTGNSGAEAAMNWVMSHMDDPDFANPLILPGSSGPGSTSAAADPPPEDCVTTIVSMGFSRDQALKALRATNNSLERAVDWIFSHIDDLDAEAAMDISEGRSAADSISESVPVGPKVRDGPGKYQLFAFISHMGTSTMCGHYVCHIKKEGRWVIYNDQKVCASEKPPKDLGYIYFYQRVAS
Summary of the method: as §1

USP54 = USP54 (UniProt Q70EL1)
USP54, sequence (Q70EL1 whole entry): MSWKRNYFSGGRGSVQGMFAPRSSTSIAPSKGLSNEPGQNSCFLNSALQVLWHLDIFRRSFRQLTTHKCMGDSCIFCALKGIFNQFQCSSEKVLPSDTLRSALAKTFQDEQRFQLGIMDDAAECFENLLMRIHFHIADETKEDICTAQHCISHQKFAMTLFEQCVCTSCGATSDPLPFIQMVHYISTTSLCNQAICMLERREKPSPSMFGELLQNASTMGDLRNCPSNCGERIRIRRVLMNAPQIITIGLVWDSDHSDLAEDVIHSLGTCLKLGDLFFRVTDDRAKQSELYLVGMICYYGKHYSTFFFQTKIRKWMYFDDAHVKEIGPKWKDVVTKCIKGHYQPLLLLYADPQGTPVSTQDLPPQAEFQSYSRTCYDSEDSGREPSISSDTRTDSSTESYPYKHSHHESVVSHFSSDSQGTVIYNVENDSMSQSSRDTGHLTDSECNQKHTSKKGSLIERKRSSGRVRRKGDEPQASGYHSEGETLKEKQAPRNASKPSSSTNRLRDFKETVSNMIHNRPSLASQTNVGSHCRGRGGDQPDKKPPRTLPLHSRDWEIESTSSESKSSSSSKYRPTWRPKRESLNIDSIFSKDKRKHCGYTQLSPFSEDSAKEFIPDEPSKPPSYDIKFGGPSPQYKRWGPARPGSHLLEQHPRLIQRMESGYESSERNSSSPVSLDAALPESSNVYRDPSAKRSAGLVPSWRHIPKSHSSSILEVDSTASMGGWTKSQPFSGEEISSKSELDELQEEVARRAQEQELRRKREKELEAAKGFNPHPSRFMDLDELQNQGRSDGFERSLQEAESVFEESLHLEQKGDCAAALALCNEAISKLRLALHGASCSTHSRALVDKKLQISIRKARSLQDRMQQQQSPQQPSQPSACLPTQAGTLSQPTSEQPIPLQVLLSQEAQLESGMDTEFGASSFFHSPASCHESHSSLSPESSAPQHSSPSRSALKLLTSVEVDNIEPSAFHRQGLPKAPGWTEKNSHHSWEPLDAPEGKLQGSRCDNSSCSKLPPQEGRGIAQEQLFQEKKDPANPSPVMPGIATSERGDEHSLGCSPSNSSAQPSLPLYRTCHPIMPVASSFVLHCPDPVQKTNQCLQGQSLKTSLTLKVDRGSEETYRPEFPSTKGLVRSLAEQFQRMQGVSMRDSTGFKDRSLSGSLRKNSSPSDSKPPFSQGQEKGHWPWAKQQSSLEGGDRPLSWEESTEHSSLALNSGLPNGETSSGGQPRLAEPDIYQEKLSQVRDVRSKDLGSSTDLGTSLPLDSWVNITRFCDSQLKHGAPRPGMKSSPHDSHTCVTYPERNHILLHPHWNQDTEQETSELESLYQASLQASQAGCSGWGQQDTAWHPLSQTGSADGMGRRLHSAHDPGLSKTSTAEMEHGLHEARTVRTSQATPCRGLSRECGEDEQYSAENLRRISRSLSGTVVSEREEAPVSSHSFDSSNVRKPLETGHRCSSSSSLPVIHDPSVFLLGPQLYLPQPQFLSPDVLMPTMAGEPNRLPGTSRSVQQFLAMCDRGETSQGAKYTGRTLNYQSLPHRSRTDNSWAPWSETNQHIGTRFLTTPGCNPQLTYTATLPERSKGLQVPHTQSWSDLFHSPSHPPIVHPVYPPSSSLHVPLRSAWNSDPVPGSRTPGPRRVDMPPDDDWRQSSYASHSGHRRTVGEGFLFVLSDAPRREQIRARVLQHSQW
Summary of the method: as §1

USP7 = USP7 (UniProt Q93009)
Summary of the method: as §1

USP8 = biological target: T5, USP8 (UniProt P40818)
T5 sequence (whole entry): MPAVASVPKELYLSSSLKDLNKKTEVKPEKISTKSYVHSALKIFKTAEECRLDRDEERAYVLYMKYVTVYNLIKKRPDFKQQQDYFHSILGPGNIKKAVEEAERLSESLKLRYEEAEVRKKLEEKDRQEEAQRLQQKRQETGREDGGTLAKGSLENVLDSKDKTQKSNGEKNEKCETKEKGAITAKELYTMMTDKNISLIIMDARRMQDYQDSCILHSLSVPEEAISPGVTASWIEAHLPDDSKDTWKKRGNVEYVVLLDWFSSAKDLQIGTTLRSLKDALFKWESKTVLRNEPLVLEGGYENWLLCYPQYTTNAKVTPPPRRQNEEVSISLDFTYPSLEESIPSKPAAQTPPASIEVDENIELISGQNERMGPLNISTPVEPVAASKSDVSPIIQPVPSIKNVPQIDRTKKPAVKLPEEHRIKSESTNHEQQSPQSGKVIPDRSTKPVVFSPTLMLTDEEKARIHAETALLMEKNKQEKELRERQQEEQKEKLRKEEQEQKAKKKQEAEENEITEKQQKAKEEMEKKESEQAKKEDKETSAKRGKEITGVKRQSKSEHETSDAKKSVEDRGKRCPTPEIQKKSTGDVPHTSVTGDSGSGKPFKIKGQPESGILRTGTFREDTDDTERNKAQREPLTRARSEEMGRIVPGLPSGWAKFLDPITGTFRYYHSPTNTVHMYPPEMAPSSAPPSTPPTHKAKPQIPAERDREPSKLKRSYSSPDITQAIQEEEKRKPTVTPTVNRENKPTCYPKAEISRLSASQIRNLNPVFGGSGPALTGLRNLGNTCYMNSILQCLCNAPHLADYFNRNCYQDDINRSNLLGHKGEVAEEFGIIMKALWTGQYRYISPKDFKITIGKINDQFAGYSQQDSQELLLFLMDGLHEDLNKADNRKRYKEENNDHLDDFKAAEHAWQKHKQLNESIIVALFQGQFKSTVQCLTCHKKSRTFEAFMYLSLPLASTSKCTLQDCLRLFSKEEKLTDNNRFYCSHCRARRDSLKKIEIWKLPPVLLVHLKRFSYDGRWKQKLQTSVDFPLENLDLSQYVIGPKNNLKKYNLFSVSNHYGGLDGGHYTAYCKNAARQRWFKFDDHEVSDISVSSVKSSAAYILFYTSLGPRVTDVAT
Summary of the method: as §1

USP9X = USP9X (UniProt Q93008)
USP9X, sequence (Q93008 whole entry): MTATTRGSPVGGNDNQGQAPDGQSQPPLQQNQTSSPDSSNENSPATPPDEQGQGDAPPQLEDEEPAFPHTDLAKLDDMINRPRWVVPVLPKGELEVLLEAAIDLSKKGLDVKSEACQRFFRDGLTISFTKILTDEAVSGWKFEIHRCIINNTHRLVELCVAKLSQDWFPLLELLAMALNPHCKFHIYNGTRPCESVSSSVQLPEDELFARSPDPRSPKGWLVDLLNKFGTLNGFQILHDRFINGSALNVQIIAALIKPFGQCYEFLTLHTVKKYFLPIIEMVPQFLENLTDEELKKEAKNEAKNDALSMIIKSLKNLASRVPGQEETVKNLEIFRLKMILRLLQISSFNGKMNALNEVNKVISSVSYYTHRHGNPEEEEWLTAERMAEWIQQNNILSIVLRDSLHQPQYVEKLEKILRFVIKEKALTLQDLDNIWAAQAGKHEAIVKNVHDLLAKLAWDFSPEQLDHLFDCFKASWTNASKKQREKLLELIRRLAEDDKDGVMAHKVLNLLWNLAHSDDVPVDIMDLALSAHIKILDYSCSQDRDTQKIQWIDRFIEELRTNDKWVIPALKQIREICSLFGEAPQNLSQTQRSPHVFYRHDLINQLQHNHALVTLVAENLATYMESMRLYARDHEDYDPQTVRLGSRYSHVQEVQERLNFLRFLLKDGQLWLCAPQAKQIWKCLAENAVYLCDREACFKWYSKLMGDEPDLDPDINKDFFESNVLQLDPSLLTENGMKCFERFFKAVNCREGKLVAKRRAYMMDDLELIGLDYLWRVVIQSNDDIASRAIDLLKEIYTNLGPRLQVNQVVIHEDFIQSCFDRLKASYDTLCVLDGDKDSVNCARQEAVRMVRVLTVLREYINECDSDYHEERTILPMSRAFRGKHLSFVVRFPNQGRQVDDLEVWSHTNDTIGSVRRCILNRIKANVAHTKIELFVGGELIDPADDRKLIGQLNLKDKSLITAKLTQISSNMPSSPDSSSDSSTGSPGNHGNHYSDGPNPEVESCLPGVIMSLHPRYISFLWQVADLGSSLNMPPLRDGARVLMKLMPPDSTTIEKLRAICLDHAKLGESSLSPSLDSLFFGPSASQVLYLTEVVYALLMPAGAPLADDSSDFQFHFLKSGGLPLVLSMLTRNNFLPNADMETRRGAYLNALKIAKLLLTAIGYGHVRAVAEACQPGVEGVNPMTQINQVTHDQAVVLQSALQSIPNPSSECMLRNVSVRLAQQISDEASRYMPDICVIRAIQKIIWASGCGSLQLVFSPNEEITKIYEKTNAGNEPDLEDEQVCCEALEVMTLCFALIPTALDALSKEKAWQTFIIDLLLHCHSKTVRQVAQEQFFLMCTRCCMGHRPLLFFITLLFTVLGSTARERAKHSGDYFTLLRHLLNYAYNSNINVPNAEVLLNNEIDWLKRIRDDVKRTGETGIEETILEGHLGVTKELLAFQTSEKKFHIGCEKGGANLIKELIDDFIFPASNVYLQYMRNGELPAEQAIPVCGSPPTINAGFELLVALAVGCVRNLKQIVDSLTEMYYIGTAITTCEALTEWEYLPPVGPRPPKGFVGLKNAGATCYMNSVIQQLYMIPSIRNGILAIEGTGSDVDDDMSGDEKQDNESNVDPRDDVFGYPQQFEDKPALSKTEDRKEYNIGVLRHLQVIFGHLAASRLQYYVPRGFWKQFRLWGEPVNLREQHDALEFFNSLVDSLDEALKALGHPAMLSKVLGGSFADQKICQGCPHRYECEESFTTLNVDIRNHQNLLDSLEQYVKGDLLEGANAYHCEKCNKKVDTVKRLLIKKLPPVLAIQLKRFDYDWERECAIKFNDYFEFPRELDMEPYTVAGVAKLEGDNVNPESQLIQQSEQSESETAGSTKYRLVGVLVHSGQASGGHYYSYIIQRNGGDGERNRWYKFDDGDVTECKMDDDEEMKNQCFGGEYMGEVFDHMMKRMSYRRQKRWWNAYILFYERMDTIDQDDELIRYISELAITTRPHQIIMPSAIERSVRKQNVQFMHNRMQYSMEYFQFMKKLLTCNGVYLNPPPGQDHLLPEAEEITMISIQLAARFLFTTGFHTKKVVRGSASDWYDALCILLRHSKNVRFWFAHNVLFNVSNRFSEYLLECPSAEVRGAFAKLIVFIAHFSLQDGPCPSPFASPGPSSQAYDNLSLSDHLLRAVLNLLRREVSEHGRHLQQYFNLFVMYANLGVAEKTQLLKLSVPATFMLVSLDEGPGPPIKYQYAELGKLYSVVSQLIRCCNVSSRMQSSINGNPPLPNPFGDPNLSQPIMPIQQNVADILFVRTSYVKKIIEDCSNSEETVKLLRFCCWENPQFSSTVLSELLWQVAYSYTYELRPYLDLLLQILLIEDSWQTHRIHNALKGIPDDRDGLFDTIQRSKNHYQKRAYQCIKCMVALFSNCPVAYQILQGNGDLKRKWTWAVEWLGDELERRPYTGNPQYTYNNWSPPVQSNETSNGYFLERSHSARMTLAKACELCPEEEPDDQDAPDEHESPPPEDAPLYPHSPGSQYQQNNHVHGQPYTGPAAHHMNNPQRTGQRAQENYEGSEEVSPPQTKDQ
Summary of the method: as §1

UniProt O00487 = biological target: UniProt O00487
UniProt O00487, sequence (O00487 whole entry): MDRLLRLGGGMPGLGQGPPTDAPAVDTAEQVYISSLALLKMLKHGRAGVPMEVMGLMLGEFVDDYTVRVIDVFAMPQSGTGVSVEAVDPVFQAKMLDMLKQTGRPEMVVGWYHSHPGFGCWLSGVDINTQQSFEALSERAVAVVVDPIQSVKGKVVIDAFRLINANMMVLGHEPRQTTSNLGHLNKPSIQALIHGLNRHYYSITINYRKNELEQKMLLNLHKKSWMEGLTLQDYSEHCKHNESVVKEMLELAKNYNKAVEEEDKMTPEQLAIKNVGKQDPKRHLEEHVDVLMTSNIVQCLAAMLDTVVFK
Summary of the method: as §1

Measured: log2 ratio of Biotin-Ahx-Ub-VS probe labelling

O=C(CCl)N[C@H]1CC[C@@H](CO)CC1
inactive: USP42 0.163 | USP46 -0.593 | USP47 -0.113 | USP48 -0.534 | USP5 -0.644 | USP54 1 | USP7 -0.752 | USP8 -0.969 | USP9X -0.905 | UniProt O00487 -0.163
